Data reported in PubChem BioAssay AID1069 (NMMLSC, 2008).
Activity calls are given as the source filed them.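 Rule for the calls: active = high combined rank on largest and smallest cell-count-weighted shift across three tests, rank score above 45, floors 50 and 25 (some results past the limit were not filed as active); inactive = the rest.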

Assay: activators of LNCaP cell differentiation, retest, confirmation, side scatter shift, flow cytometry (AID 1069);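 note: LNCaP human prostate cancer cells in low-serum medium with charcoal-stripped FBS; percent of cells with raised granularity gated so DMSO controls show 10%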
Details: 4 d, stronger effect = higher value

Row | SMILES | side scatter shift (at 100 µM) | side scatter shift (side scatter shift, at 10 µM) [%]
1 | C=C(C)Cn1c(-c2ccccc2)nc2ccccc21 | 6.3% (inactive) | 4.15
2 | O=C(NCCCN1CCN(c2ccc(F)cc2)CC1)c1cccc(N2CCCC2=O)c1 | 51.9% (active) | 13.7
3 | CCc1ncc(C(O)c2cccc(OC)c2OC)n1C (centres undefined) | 1.4% (inactive) | 5.25
4 | COc1ccc(CCNC(=O)C2CCN(Cc3nc(-c4ccccc4C)oc3C)CC2)cc1OC | 0% (inactive) | 20
5 | O=C(CCN1C(=O)COc2ccccc21)NCCCN1CCN(c2ccccc2F)CC1 | 21% (inactive) | 4.4
6 | O=C(CCn1c(=O)oc2ccccc21)NCCCN1CCN(c2ccc(F)cc2)CC1 | 25.4% (inactive) | 4.25
7 | Cn1cc(CNC(=O)C2c3ccccc3Oc3ccccc32)cn1 | 7.3% (inactive) | 3
8 | CCOc1ccc2ccccc2c1C(=O)N1CCN(c2ccccc2)CC1 | 21.1% (inactive) | 1.7
9 | Cc1ccc(Cn2ccc(NC(=O)c3cc(-c4ccc(Br)cc4)on3)n2)cc1 | 23% (inactive) | 10.6
10 | COc1ccc2cc3c(N)nn(C(=O)Cc4ccccc4OC)c3nc2c1 | 20% (inactive) | 8.05
11 | COC(=O)C1=C(C)N=c2s/c(=C/c3cccs3)c(=O)n2C1c1cccs1 (centres undefined) | 32.8% (inactive) | 12.7
12 | CC(C)(O)c1cn(-c2nonc2N)nn1 | 10.4% (inactive) | 5.4
13 | COc1ccc2c(c1)CCc1c(C(=O)Nc3cc(C)n(Cc4ccc(Cl)cc4)n3)noc1-2 | 37.2% (inactive) | 7.45
14 | CC1(C)CC(=O)c2cc(OCC(=O)NCCCN3CCN(c4ccc(F)cc4)CC3)ccc2O1 | 5.9% (inactive) | 15.1
15 | Cc1ccccc1CN1CCN(CC(=O)NCCCN2CCN(c3ccc(F)cc3)CC2)C1=O | 3.3% (inactive) | 5.15
16 | CCN1CCN(C(=O)C2CCN(Cc3nc(-c4cccc(Cl)c4)oc3C)CC2)CC1 | 16.7% (inactive) | 19.1
17 | Cc1ccc(-n2nc3cc(Cl)c(NC(=O)c4ccco4)cc3n2)cc1 | 20.7% (inactive) | 2.8
18 | O=c1cc(N2CCN(c3ccc(F)cc3)CC2)[nH]c(=O)n1C1CCCCC1 | 16.8% (inactive) | 5.4
19 | CCn1c(=O)cc(OCC(=O)NCCCN2CCN(c3cccc(Cl)c3)CC2)c2ccccc21 | 40% (inactive) | 18.3

Row | SMILES | side scatter shift (at 100 µM) | side scatter shift (side scatter shift, at 10 µM) [%]
20 | COc1cc2nc(N3CCN(C(=O)C4COc5ccccc5O4)CC3)nc(N)c2cc1OC (centres undefined) | 0% (active) | 55.2
21 | CCn1c(=O)cc(SCC(=O)NCCCN2CCN(c3ccc(F)cc3)CC2)c2ccccc21 | 14.3% (inactive) | 21.6
22 | Nc1ccc(-c2nc3c(Cl)c(N)ccc3[nH]2)cc1 | 20.2% (inactive) | 4.7
23 | Cn1c(=O)cc(SCC(=O)NCCCN2CCN(c3ccc(F)cc3)CC2)c2ccccc21 | 46.7% (inactive) | 8.35
24 | O=C(NCC1CCCO1)C1CC(c2ccc(Cl)c(Cl)c2)=NO1 (centres undefined) | 8.2% (inactive) | 2.4
25 | CCOC(=O)N1CCC(NC(=O)c2cc3c(-c4ccccc4F)nn(C)c3s2)CC1 | 3.3% (inactive) | 3.9
26 | CCCCCn1c(=N)n(CC(O)COc2ccccc2OC)c2ccccc21 (centres undefined) | 15% (inactive) | 25.1
27 | Cc1nc2c3cnn(-c4ccccc4)c3ncn2n1 | 5% (inactive) | 1.75
28 | COc1ccc(Nc2nc(N)nc(CN3CCC(Cc4ccccc4)CC3)n2)cc1 | 16.7% (inactive) | 33.3
29 | Cc1ccc(OCC(O)Cn2c(=N)n(CCN3CCCCC3)c3ccccc32)cc1 (centres undefined) | 23.1% (active) | 65.5
30 | COCCNC(=O)CC(NS(=O)(=O)c1ccc(NC(C)=O)cc1)C(C)C (centres undefined) | 6.3% (inactive) | 9.45
31 | CCn1c(=N)n(CC(O)COc2cccc(C)c2)c2ccccc21 (centres undefined) | 0% (inactive) | 9.75
32 | COCCn1c(=O)[nH]c2cc(C(=O)NCCCN3CCN(c4ccc(F)cc4)CC3)ccc2c1=O | 37.9% (inactive) | 6.5
33 | Cc1cccc(-c2nc(CN3CCCC(C(=O)NC4CCCCC4)C3)c(C)o2)c1 (centres undefined) | 21.4% (inactive) | 7.35
34 | Cc1cc(NC(=O)CSc2nnc(Cn3c(=O)sc4ccccc43)n2-c2ccccc2C)no1 | 26.5% (inactive) | 8.25
35 | O=C(Nc1cccc(Cl)c1)N1CCN(Cc2ccccc2)CC1 | 7.1% (inactive) | 10.2
36 | Cc1ccccc1-c1nc(CN2CCC(C(=O)NCCCN3CCCC3)CC2)c(C)o1 | 40% (inactive) | 19.4
37 | N#CC(C(=O)c1ccco1)c1ccccn1 (centres undefined) | 2.5% (inactive) | 10.3
